# Source: PubChem BioAssay (NCATS)
# Results filed as inconclusive are left out. A call without a number means that no potency is given here. Active and inactive are the calls of the source. Calls come from the whole dose curve; as a rule, active = well fitted cell-killing curve with a large enough effect; inconclusive = small, poorly fitted or top-dose-only effect; inactive = no such curve, though single readings can be large or run the other way. Starred links: 1 amine or outer side, 2 acyl side, 3 side chain; linkers in the order of their positions; H or OH if unused. Positions of bridges follow the written chain, without caps; N, C: chain ends. Non-standard residues stand in square brackets, D forms with d. Residues, ends and D or L forms follow the SMILES beside them. Chains are numbered I, II in the order given. ξ: configuration not given here. *: point of attachment. Actinocin(9to1) = Cc1c2oc3c(C)ccc(C(=O)[*:1])c3nc-2c(C(=O)[*:2])c(N)c1=O; Octanoyl(6-Me) = CCC(C)CCCCC(=O)*; ξThr(3R) = C[C@@H](O)C(N)C(=O)O; NMeV = CN[CH](C(=O)O)C(C)C; dDab = NCC[C@@H](N)C(=O)O; Dab = NCC[C@H](N)C(=O)O; Sar = CNCC(=O)O
# Assay: qHTS of pediatric cancer cell lines to identify multiple opportunities for drug repurposing: Primary screen for Rh30 cells (AID 1347107); note: nearly all actives have a fitted effect of over 75% in size
# Settings: Rh30 rhabdomyosarcoma viability, CellTiter-Glo luminescence, 48 h; series mostly up to 46 µM
# Excerpt: Drug repurposing or repositioning has been offered as a strategy for drug development in oncology programs. This approach has special potential for childhood cancers and other rare or orphan diseases, where the expected return on new drug development has been a disincentive to pharmaceuticals.
# In this project we exploit the poly-pharmacology of drugs to discover new indications via phenotypic screening of a panel of 19 well-characterized cell lines derived from solid tumors seen in children and adolescents. The goal is to identify approved drugs with previously unrecognized anticancer properties that has the potential to reveal new mechanisms and biological processes involved in carcinogenesis or drug resistance. We employed a titration-based paradigm (quantitative high-throughput screening or qHTS), where all compounds were tested at multiple concentrations for their effect on cell viability. Concentration-response curves (CRCs) were derived directly from the primary screen, and both potency and efficacy values were used to identify compounds with robust bioactivity profiles. We screened the NIH Chemical Genomics Center (NCGC) Pharmaceutical Collection (NPC) and Mechanism Interrogation Plate (MIPE) small molecule collections of approved and investigational compounds against these cell lines; and measured metabolically active cells after 48 hours of compound treatment as a proxy for cell viability.
# Assay Submitter: Nathalia J. Martinez, National Center for Advancing Translational Sciences, National Institutes of Health, Rockville, MD, USA; email: natalia.martinez@nih.gov
# [1] Shen, M et al. Quantitative high-throughput phenotypic screening of pediatric cancer cell lines identifies multiple opportunities for drug repurposing. Oncotarget 2017 Dec 19;9(4):4758-4772. PMID 29435139.
# The cells were obtained from University of North Carolina (UNC), Pediatric Preclinical Testing Program (PPT), and Coriell Institute (CI).
# qHTS cell viability assay:
# Cells were assayed in growth media at a density of 500-1,000 cells/well. Five microliters of cells were dispensed into 1,536-well, white, solid-bottom, TC-treated plates (Greiner Bio One) using a multidrop dispenser and incubated at 37 degrees C, 5% CO2, under a humidified atmosphere for 5 hours. Twenty-three nanoliters of compounds and controls (neutral control DMSO or positive control bortezomib at final concentration of 2.3 µM) were subsequently transferred by Kalypsys pintool. For primary screens, the MIPE collection was tested at 11-point dilutions (final concentrations range from 0.78 nM to 46 µM) and the NPC collection at 8-point dilutions (final concentrations range from 0.59 nM to 46 µM). Compounds tested in follow-up screens were assayed at 11-point dilutions. Cells were incubated for 48 hours, followed by addition of 3 µL of CellTiter-Glo (Promega). After a 15 min incubation at room temperature, samples were analyzed for luminescence intensity using a ViewLux High-throughput CCD imager equipped with clear filters.
# Potency is the fitted concentration of half-maximal effect.
SMILES,Potency,"activity change, negative = cytotoxic"
C=CC(=O)Nc1cccc(Nc2nc(NC3CCC(N(C)C)CC3)nc3c2ncn3C(C)C)c1 (stereo not given),inactive,–
COc1cc(OC)cc(-c2ccc3ncc4ccc(=O)n(-c5ccc(N6CCNCC6)c(C(F)(F)F)c5)c4c3c2)c1,16.6 µM (active),–
CC(=O)[C@]1(O)Cc2c(O)c3c(c(O)c2[C@@H](O[C@H]2C[C@H](N)[C@@H](O)[C@H](C)O2)C1)C(=O)c1ccccc1C3=O,4.69 µM (active),–
C[C@H](NC(=O)C(C#N)=Cc1cccc(Br)n1)c1ccccc1,23.5 µM (active),–
Cc1cnc(Nc2ccc(N3CCN(C)CC3)cc2)nc1Nc1cccc(S(=O)(=O)NC(C)(C)C)c1,5.9 µM (active),–
CC[C@]12C=CCN3CC[C@@]4(c5cc([C@@]6(C(=O)OC)C[C@H]7C[C@@H](C(C)(F)F)CN(Cc8c6[nH]c6ccccc86)C7)c(OC)cc5N(C)[C@H]4[C@@](O)(C(=O)OC)[C@H]1OC(C)=O)[C@@H]32,inactive,–
OC[C@@H](O)[C@@H](O)[C@H](O)[C@@H](O)CO,inactive,–
CN1C(C(=O)Nc2ccccn2)=C(O)c2sc(Cl)cc2S1(=O)=O,inactive,–
Cc1ccc([N+](=O)[O-])cc1S(=O)(=O)N(C)N=Cc1cnc2ccc(Br)cn12,inactive,–
Cc1ccc(O)c(C(CCN(C(C)C)C(C)C)c2ccccc2)c1 (stereo not given),inactive,–
O=C(Nc1ccc(Oc2ccnc3[nH]ccc23)c(F)c1)c1cccn(-c2ccc(F)cc2)c1=O,inactive,–
CC(C(C)N1CC(=O)NC(=O)C1)N1CC(=O)NC(=O)C1 (stereo not given),inactive,–
Oc1cc2c(cc1O)C1c3ccc(O)c(O)c3OCC1(O)C2 (stereo not given),inactive,–
Cc1cnc(NC(=O)Nc2cc(Br)c(C)cc2OC[C@@H]2CNCCO2)cn1,inactive,–
"Cc1c2oc3c(C)ccc(C(=O)NC4C(=O)NC(C(C)C)C(=O)N5CCCC5C(=O)N(C)CC(=O)N(C)C(C(C)C)C(=O)OC4C)c3nc-2c(C(=O)NC2C(=O)NC(C(C)C)C(=O)N3CCCC3C(=O)N(C)CC(=O)N(C)C(C(C)C)C(=O)OC2C)c(N)c1=O (stereo not given) (I: TVP[Sar][NMeV] / II: TVP[Sar][NMeV]; ester I:1-I:C, II:1-II:C; linker I:N-II:N via Actinocin(9to1); configuration not given here)",inactive,–
CCN1CCN(C(=O)N[C@H](C(=O)N[C@@H]2C(=O)N3C(C(=O)O)=C(CSc4nnnn4C)CS[C@@H]23)c2ccc(O)cc2)C(=O)C1=O,–,26.1% [at 9.22 µM] (inactive)
Cc1cnc(Nc2ccc(CN3CCOCC3)cc2)nc1Nc1cccc(S(=O)(=O)NC(C)(C)C)c1,6.62 µM (active),–
N#Cc1cc(NC(=O)Nc2nnc(-c3ccncc3)s2)ccc1-c1cn[nH]c1,inactive,–
C#Cc1cccc(Nc2ncnc3cc(OCCOC)c(OCCO)cc23)c1,inactive,–
COc1ccc(Nc2nccc(NCCO)n2)cc1,inactive,–

SMILES,Potency,"activity change, negative = cytotoxic"
CN1[C@H]2CC(OC(=O)[C@@H](CO)c3ccccc3)C[C@H]1[C@H]1O[C@H]12 (stereo not given in full),inactive,–
NC(=O)Nc1sc(-c2ccc(F)cc2)cc1C(N)=O,6.62 µM (active),–
CC(=O)N1CCN(c2ccc(OCc3nn(C)c(C)c3-c3cccc4c(CCCOc5cccc6ccccc56)c(C(=O)O)n(Cc5cccnc5)c34)cc2)CC1,4.69 µM (active),–
CC(C)(O)CC[C@@H](O)[C@](C)(O)[C@H]1CC[C@@]2(O)C3=CC(=O)[C@@H]4C[C@@H](O)[C@@H](O)C[C@]4(C)[C@@H]3CC[C@]12C,inactive,–
CCCNC(=O)[C@H]1O[C@H]1C(=O)N[C@H](C(=O)N1CCC[C@@H]1C(=O)OC)C(C)CC (stereo not given in full),18.7 µM (active),–
CCC(C)CCCCC(=O)N[C@@H](CCN)C(=O)NC(C(=O)N[C@H](CCN)C(=O)N[C@@H]1CCNC(=O)C([C@@H](C)O)NC(=O)[C@@H](CCN)NC(=O)[C@@H](CCN)NC(=O)[C@@H](CC(C)C)NC(=O)[C@H](Cc2ccccc2)NC(=O)[C@H](CCN)NC1=O)[C@@H](C)O (stereo partly drawn) ({Octanoyl(6-Me)}-[Dab][ξThr(3R)][dDab][dDab][Dab]F[dL][dDab][dDab][ξThr(3R)]; lactam 4-C),inactive,–
N#CNC(=NCCCCCCOc1ccc(Cl)cc1)Nc1ccncc1,0.0059 µM (active),–
CN(C)c1ccc2cc(C(=O)N[C@@H](CCCN=C(N)CCl)C(=O)NCc3ccccc3)ccc2c1,4.69 µM (active),–
O=C(NCc1ccccc1)[C@H](Cc1ccccc1)NC(=O)[C@@H]1O[C@@H]1C(=O)NCCc1ccc(O)cc1,inactive,–
Cn1cc(-c2cnn3c(N)c(Br)c([C@H]4CCCNC4)nc23)cn1,inactive,–
CC(N[C@H]1CCCC[C@H]1NC(=O)c1ccc(Cl)cc1)c1cccc2ccccc12 (stereo not given in full),inactive,–
CON=C(C(=O)N[C@@H]1C(=O)N2C(C(=O)O)=C(CSC(=O)c3ccco3)CS[C@H]12)c1csc(N)n1,inactive,–
COc1cc2c(cc1O)CCC1C2CC[C@@]2(C)C1CC[C@@H]2O (stereo not given in full),inactive,–
CC(C)c1cc(C(C)C)c(CC(=O)NS(=O)(=O)Oc2c(C(C)C)cccc2C(C)C)c(C(C)C)c1,inactive,–
Cc1onc(-c2ccccc2)c1C(=O)N[C@@H]1C(=O)N2[C@@H](C(=O)O)C(C)(C)S[C@@H]12,inactive,–
Nc1ccn(C2CO[C@H](CO)O2)c(=O)n1 (stereo not given in full),inactive,–
C[C@H](O)[C@@H]1C(=O)N2C(C(=O)O)=C(S[C@@H]3CN[C@H](CNS(N)(=O)=O)C3)[C@@H](C)[C@@H]12,inactive,–
CCNC(=O)c1cc2c(-c3cc(OCCN4CCCC4)c(Cl)cc3Cl)nc(N)nc2s1,inactive,–
COc1cc(N2CCC(C(N)=O)CC2)ccc1Nc1nc(N)c(Cl)c(Nc2ccccc2S(=O)(=O)C(C)C)n1,inactive,–
C[C@@H]1C(=O)O[C@H]2CC34[C@H]5C[C@@H](C(C)(C)C)C36[C@H](OC(=O)[C@@H]6O)O[C@@]4(C(=O)O5)[C@]21O (stereo not given in full),inactive,–
